Among the data in the OligoGym collection are sensor-assay potency score (higher = more potent) values, retold here.
Note: reference of the scale not given here.

One test addresses MPHOSPH9. The test can be described thus: pooled miR-30 sensor sort-seq; sequence = guide strand. The following applies: shRNA.
TTCATCTACAGTGTTGACCGAG registered a sensor-assay potency score (higher = more potent) of 0.377.
Still for that read-out and setting: the same measure for TTGTTGATGAACTTCCAGGTGA: -0.421; for TTTATCAACAAGCTTGTTGATG: -0.498; for TTGTTTAGAAACAAGCTGCTTC: 0.601.
Same read-out and setting: the same measure for TTAAAGACACATGACACTCTTC: 0.499; for TATTTGTTTAGAAACAAGCTGC: 0.128.
Still for that read-out and setting: the same measure for TAGATCTTGAACCTCCATCTTC: -0.263; for TTTGGTGACACATCTGTGGAAG: -0.32; for TTGAGCTTCTTTATCATCTGAG: 0.656.
For the sequence TTACAATGTAGAACAAGTCTAT, the sensor-assay potency score (higher = more potent) was found to be 0.128.
For the sequence TTGCTTGTGAAAATGAGTCTAT, the sensor-assay potency score (higher = more potent) is -0.111.
The same measure, in the same setting: the result for TAACGTAGGATCTAGAGTCAGG reads -0.553.

Another test deals with MPST. The description is as above. Conditions: shRNA.
In the case of TCGTAGGTCTTGATGAAGGCGG, the sensor-assay potency score (higher = more potent) is -0.615.
TTCTCCTGGAACAGATGGCGGA returned a sensor-assay potency score (higher = more potent) of -0.871.
The same measure, in the same setting: the same measure for TCGATGTCGAAGAAAGCGGCGC: -0.934.
For the sequence TGAAGAAACACTCTCTTGGTGA, the sensor-assay potency score (higher = more potent) is -0.0211.
TTCTCCTTGATGTCCTCGTAGG gave a sensor-assay potency score (higher = more potent) of -1.08.
The same measure, in the same setting: the same measure for TAGGTCTTGATGAAGGCGGGGT: 0.122; for TTAGACAGGTCCACTTTCTTCT: 0.441; for TACCACTCCACCCAGGAGCCAT: -1.23.
The same measure, in the same setting: the same measure for TTGAGTGAAGAAACACTCTCTT: 0.653; for TGAGTGAAGAAACACTCTCTTG: -1.53.
On the same count and under the same terms, the same measure for TCGTAGATCACGACGTGGGTGG: -0.279.
Regarding TTGATGTCCTCGTAGGTCTTGA, the sensor-assay potency score (higher = more potent) was -0.443.
